The list is not random: actives were taken first. Their share in the collection is about 4.1%.
PolyA inh: polyadenylation inhibitors in yeast reporter cells, primary screen, luminescence, S. cerevisiae; S. cerevisiae SKY197-pL101 polyadenylation reporter, beta-gal luminescence; efflux-impaired pdr1/pdr3 knockout yeast; score 100 = 6 SD above DMSO; activity score, % at 12 µM; actives 0.02% (n = 300,000); AID 1875, 2009;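 active = lowest replicate activity score at least 50, where 100 means six control SD above control mean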;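 note: yeast exposed to compound for 9 h at 30 °C; higher score means more reporter readthrough which indicates perturbed polyadenylation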
IDE cell activ: human IDE activators in live cells, primary screen, fluorescence polarization, HEK cells, FAbeta-B substrate. AID 493087, 2011. FAbeta-B cleavage; 0% vehicle, 100% cell-free pure enzyme wells. activation, % at 5.96 µM. actives 0.073% (n = 340,000). Insulin-degrading enzyme (Homo sapiens), P14735;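 active = activation above the mean of all tested compounds plus 3 SD, set per screening campaign, cut at about 17% in these data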
PfM18AAP inh: PfM18AAP inhibitors, malaria aminopeptidase, primary screen, biochemical, QFRET, recombinant enzyme; AID 1822, 2009; H-Glu-NHMec fluorogenic cleavage; actives 1.2% (n = 290,000); M18 aspartyl aminopeptidase (Plasmodium falciparum 3D7); inhibition, % at 7.35 µM;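 active = inhibition above the campaign mean inhibition over all tested compounds plus 3 SD, cut at about 28% in these data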
ALR inh: inhibitors of human ALR sulfhydryl oxidase, primary screen, biochemical, H2O2 detection, HRP-luminol luminescence, single point | purified ALR, DTT oxidation | inhibition, % (no concentration beside the values) | actives 3.8% (n = 290,000) | AID 485317, 2010;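 active = mean replicate inhibition above about 79%, with every replicate also reaching it, limit read from the data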
Target sequence (P55789 whole entry, looked up): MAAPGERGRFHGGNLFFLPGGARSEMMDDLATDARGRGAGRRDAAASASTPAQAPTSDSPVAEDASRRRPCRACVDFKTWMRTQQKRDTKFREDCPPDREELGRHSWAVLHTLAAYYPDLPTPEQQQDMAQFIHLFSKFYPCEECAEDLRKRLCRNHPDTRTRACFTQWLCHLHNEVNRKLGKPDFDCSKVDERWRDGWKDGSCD
IDE cell inh: human IDE inhibitors in live cells, primary screen, fluorescence polarization, HEK cells, FAbetaB substrate. FAbetaB cleavage. inhibition, % at 5.59 µM. actives 0.41% (n = 320,000). AID 434962, 2010;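 active = percent inhibition above the average of all tested compounds plus 3 SD, set per screening campaign, cut at about 16% in these data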;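 note: IDE supplied by intact live HEK cells; FP after avidin binding of uncleaved biotin substrate so inhibition keeps polarization high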
CaV13 ICDI inh: Disruptors of the CACNA1D IQ motif to Ca2+-dependent inactivation inhibitor domain association, primary screening, Förster resonance energy transfer in intact living …; HEK cells, CFP/YFP FRET ICDI-IQ, plate reader, 10 min; percent FRET-ratio fall versus neutral wells; inhibition, % at 12.3 µM; actives 0.098% (n = 340,000); AID 743397;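 active = mean replicate inhibition of at least 30% and at least 1% of replicates passing that level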
Of the large screens only hits and unclear results are named; the others gave an inactive call.

Cc1ccc(NC(=S)NNC(=O)c2nn(C)cc2Cl)cc1	ALR inh 91
CN1c2cccc3cccc(c23)N(C)C1(C)C	ALR inh 87.4
CCN1CCN(C(=S)Nc2ccc(Cl)c(Cl)c2)CC1	none
O=C(O)Cc1ccc(O)c(O)c1	ALR inh 98.4 (no result: PfM18AAP inh)
Cc1nn(-c2cc(N3CCCCC3)ccc2N)c(=O)c2ccccc12	ALR inh 99.1
COc1ccc(S(=O)(=O)N2CCOC2CNC(=O)C(=O)NCCCN2CCOCC2)cc1 (stereo unspecified)	none
O=C(Nc1ccccc1[N+](=O)[O-])C1COc2ccccc2O1 (stereo unspecified)	none (no result: ALR inh)
CCOc1ccc(NC(=O)C(C)N2C(=O)c3ccccc3S2(=O)=O)cc1 (stereo unspecified)	none (no result: PfM18AAP inh)
C[n+]1c(/C=C/c2ccc(O)cc2)ccc2ccccc21	ALR inh 98.9
CCn1cc(CN(C)C(=O)/C=C/c2ccc([N+](=O)[O-])cc2)c(C)n1	none
CC1CN(C(=O)Nc2ccc(F)cc2)C2(CCCCCC2)O1 (stereo unspecified)	none
CCCc1ccc(-c2c(C)sc(N)c2C#N)cc1	ALR inh 91.7
CCO[C@H]1c2c(ccc3ccc(=O)oc23)OC(C)(C)[C@@H]1O	none (no result: PolyA inh, PfM18AAP inh)
CCOC(=O)N1CCN(c2ccccc2O)CC1	ALR inh 98.7
O=C(CNC(=O)c1cccc(Br)c1)N/N=C/c1ccc[nH]1	none
COc1ccc(C2=NN(c3ccc(C=O)cc3)C(c3ccccc3)C2)cc1 (stereo unspecified)	none (no result: IDE cell activ, CaV13 ICDI inh)
Cc1csc(Sc2ccc([N+](=O)[O-])cc2C(=O)OCC(=O)NC2CCCC(C)C2C)n1 (stereo unspecified)	none
COCCn1nnnc1C(c1ccccc1OC)N1CCN(c2ccccc2)CC1 (stereo unspecified)	ALR inh 84
NC(=O)NNC(=S)Nc1cccc2ccccc12	PfM18AAP inh 49.5
CC[C@@H]1C=C(C(=O)O)[C@H](c2ccc(OC)c(OC)c2)N1S(=O)(=O)c1ccc(C)cc1	none (no result: PolyA inh, PfM18AAP inh, ALR inh)
Cc1cc(-n2c(=O)c(C#N)cc3c(=O)n4ccccc4nc32)no1	CaV13 ICDI inh 33
Cc1ccc(NCc2nnc(SCC(=O)NCc3ccco3)n2CC2CCCO2)c(C)c1 (stereo unspecified)	none
O=C(Nc1nnc(C2=COCCO2)o1)c1cccc(Br)c1	none
CC(=O)Nc1ccc(N=Cc2ccc[nH]2)cc1	ALR inh 98.1 (no result: PolyA inh)
O=C(NC1CCCCC1)C(c1ccnc2ccccc12)n1c(=O)c(-c2ccccc2)nc2ccccc21 (stereo unspecified)	none (no result: PolyA inh, IDE cell activ, PfM18AAP inh, ALR inh, IDE cell inh)
Cc1ccc(S(=O)(=O)NCC(=O)NCC2CCCCC2)cc1C	ALR inh 97.4
Cc1nc(C(=O)NCCC(C)C)sc1C1(C)CC(c2ccccc2)=NO1 (stereo unspecified)	none (no result: PfM18AAP inh, ALR inh)
Cc1ccc(CNC(=O)N2CCN(c3ccc(C)cc3)CC2)cc1	none
Cc1ccccc1-c1nnc(SCC(=O)Nc2ccc3c(c2)OCCO3)n1N	ALR inh 98
Cc1ccc(C)c(/C=C/C(=O)c2ccccc(=O)c2O)c1	ALR inh 97
Nc1ccc(-c2cc(N)n(-c3ccccc3)n2)cc1	ALR inh 93 (no result: CaV13 ICDI inh)
O=C(O)c1cnn(-c2nc(-c3cccc([N+](=O)[O-])c3)cs2)c1C(F)(F)F	none (no result: ALR inh)
CC(=O)OCC1(C)CN(c2ccccc2)NC1=O (stereo unspecified)	ALR inh 99
COc1ccc(C(=O)N/C(=C/c2ccc(Cl)cc2)C(=O)Nc2ccc(C(=O)O)cc2)cc1	none (no result: IDE cell inh)
CCc1ccc(OC)c(-c2csc(N)n2)c1	ALR inh 98
O=C(CCc1ccccc1)N1CCCC(Nc2ccc(F)cc2)C1 (stereo unspecified)	ALR inh 98
CC1CCCN(C(=O)COC(=O)c2cccc(NS(=O)(=O)c3ccccc3)c2)C1 (stereo unspecified)	none (no result: PfM18AAP inh)
Cc1cc(C)n(CCNC(=O)c2cc(COc3ccc(F)cc3Cl)on2)n1	none
COC(=O)c1cc(C(=O)N2CCN(c3ccccc3OC)CC2)cc([N+](=O)[O-])c1	none
Cc1ccc(N=C(NOC(=O)c2ccccc2)c2nonc2N)c(C)c1	none (no result: ALR inh, CaV13 ICDI inh)
O=C(Nc1c(Cl)cc(Cl)cc1C(=O)NCCN1CCOCC1)c1ccc(Cl)cc1Cl	none
COc1cccc(N2CCN(CC(=O)NC(C)c3ccccc3)CC2)c1 (stereo unspecified)	ALR inh 81 (no result: IDE cell inh)
COc1ccc(C2c3ccc(O)cc3Oc3ncn4nc(-c5ccccn5)nc4c32)cc1OC (stereo unspecified)	none (no result: ALR inh)
Cc1ccc2cccc(NC3OC(=O)c4ccccc43)c2n1 (stereo unspecified)	PfM18AAP inh 28.5
O=C(CSc1nc(N2CCOCC2)nc(N2CCOCC2)n1)Nc1ccc([N+](=O)[O-])cc1	IDE cell activ 23 (no result: CaV13 ICDI inh)
O=C(O)c1cc(N/N=C/c2ccc(-c3ccc(F)cc3)o2)ccc1Cl	ALR inh 98.1
CCOc1ccc(N2C(=O)S/C(=C\c3cc(OC)c(OC)c(OC)c3)C2=O)cc1	none (no result: IDE cell activ, ALR inh)
COc1ccc(Sc2ccc(-c3nc4cnccn4c3NC3CCCCC3)cc2OC)cc1	none (no result: PolyA inh, PfM18AAP inh)
COc1ccc(-c2csc3nc[nH]c(=O)c23)cc1OC	none (no result: ALR inh)
C#CCOc1c(Cl)cc(/C=C2/C(=O)ON=C2C)cc1OC	none
CCCN1CCC(C)(C(=O)Nc2ccccc2Oc2ccccc2)C1 (stereo unspecified)	none (no result: PolyA inh, IDE cell activ, PfM18AAP inh, ALR inh, IDE cell inh)
O=C(O)CC/C(=N\Nc1ccccc1[N+](=O)[O-])c1cccs1	ALR inh 98.4 (no result: CaV13 ICDI inh)
O=C1CCCN1CCC(=O)N1CCCC(Nc2ccc(F)cc2)C1 (stereo unspecified)	none
COc1cc(-c2nc3ccccn3c2N)ccc1O	none (no result: ALR inh)
CCN(c1ccccc1)C1(O)C(=O)c2ccccc2C1=O	ALR inh 95.3 (no result: CaV13 ICDI inh)
COCn1c(-c2ccc(OC)c(OC)c2)nc2ccccc21	none
O=C(O)Cn1cc(/C=C2/NC(=O)N(c3ccc(Cl)cc3)C2=O)c2ccccc21	ALR inh 92
COc1ccccc1N1CCN(/N=C(\C)c2ccc(O)cc2)CC1	ALR inh 99
CCN(CC)C(=N)/C(C#N)=N/Nc1ccccc1	ALR inh 87 (no result: IDE cell activ)
COc1ccccc1N1CCN(/N=C/c2ccc(C(=O)O)cc2)CC1	none
COc1cc(NC(=O)CSc2nc(=O)n(CCN3CCOCC3)c3c2CCC3)cc(OC)c1	ALR inh 96.9 (no result: PfM18AAP inh)
CCc1cc(C(=O)c2ccc(OC)cc2)c(NC(=O)CC(C)(C)CC(=O)O)s1	ALR inh 81
CCCC(C)NC(=O)c1ccc(C2SCC(=O)N2Cc2ccco2)cc1 (stereo unspecified)	none (no result: CaV13 ICDI inh)
O=C(CCC(=O)OCC(=O)c1ccc(Br)cc1)Nc1ccc(Br)c2cccnc12	none
COc1ccccc1Cc1c(-c2ccco2)nc2ccc(C)cn12	none (no result: PolyA inh, IDE cell activ, PfM18AAP inh, ALR inh, IDE cell inh)

Assay outcomes as filed in PubChem BioAssay.
